From PubChem BioAssay
In the library only some 2.3% were active in any assay of this set; here they are far more common.
M1 ag parental = nonselective activator or artifact in parental CHO-K1 cells | 360,000 tested, 0.48% active | activation, % at 3 µM | AID 602248 | Fluo-8 calcium fluorescence; scaled to maximal ATP response, vehicle zero; in the data active = activation above about 15%;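 note: untransfected CHO-K1 host cells lacking M1 receptor as counterscreen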
CHO-K1 Ca antag = nonselective inhibitor or artifact in parental CHO-K1 cells | ATP-induced calcium, Fluo-8 fluorescence | inhibition, % at 3 µM | 360,000 tested, 0.6% active | AID 602250;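 active = inhibition above a per-plate cutoff, the plate's mean sample inhibition plus 3 SD, cut at about 24% in these data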;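 note: 0% = DMSO plus EC80 ATP and 100% = DMSO alone without ATP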
M1 ag = activates human CHRM1 receptor. P11229. CHO-K1 hM1, Fluo-8 calcium fluorescence, agonist mode; 0% DMSO, 100% acetylcholine EC100. activation, % at 3 µM. 360,000 tested, 0.33% active. AID 588814;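 active = activation above the run's mean compound activation plus 3 SD, cut at about 16% in these data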;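 note: peak over basal fluorescence ratio within a 140 s kinetic read after compound addition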
Target sequence (P11229 whole entry, looked up): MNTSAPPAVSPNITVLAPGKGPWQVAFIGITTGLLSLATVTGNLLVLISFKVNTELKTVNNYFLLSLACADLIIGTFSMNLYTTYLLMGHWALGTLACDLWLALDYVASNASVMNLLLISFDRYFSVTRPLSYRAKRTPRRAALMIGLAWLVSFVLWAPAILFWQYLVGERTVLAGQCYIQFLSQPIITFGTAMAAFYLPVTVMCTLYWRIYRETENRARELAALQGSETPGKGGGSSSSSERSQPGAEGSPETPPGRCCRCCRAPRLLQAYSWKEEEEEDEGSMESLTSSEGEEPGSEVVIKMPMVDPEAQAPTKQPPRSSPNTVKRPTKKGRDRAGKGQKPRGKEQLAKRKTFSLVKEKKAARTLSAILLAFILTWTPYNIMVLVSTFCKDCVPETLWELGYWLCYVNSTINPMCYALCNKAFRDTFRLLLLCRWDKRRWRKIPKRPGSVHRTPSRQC
CHO-K1 Ca PAM = counter-screen for M1 PAMs: effect in parental CHO-K1 cells | 360,000 tested, 0.02% active | ATP EC20, Fluo-8 calcium fluorescence; 0% at ATP EC20, 100% at ATP max | activation, % at 3 µM;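 active = activation above the run cutoff, the mean activation of all test compounds plus 3 SD, cut at about 40% in these data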;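 note: peak over basal fluorescence ratio in a 140 s read after ATP addition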
M1 antag = blocks human M1 muscarinic receptor; inhibition, % at 3 µM; P11229; 360,000 tested, 1.3% active; CHO-K1 hM1, Fluo-8 calcium fluorescence, ACh EC80 antagonist; AID 588852;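 active = percent inhibition above its own plate's cutoff, namely the mean of that plate's compound wells plus 3 SD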;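 note: peak over basal fluorescence ratio during 140 s after agonist addition; 0% = ACh EC80 plus DMSO and 100% = DMSO alone without agonist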
CHRM1 PAM = potentiates human M1 receptor response to acetylcholine; P11229; CHO-K1 hM1, Fluo-8 calcium fluorescence, ACh EC20; 0% = ACh EC20, 100% = maximal ACh; activation, % at 3 µM; 360,000 tested, 0.088% active; in the data active = activation above about 19%, passing the limit was not always enough
* hit, by the source's call; nt = no result given.

SMILES	M1 ag parental	CHO-K1 Ca antag	M1 ag	CHO-K1 Ca PAM	M1 antag	CHRM1 PAM
CCCCN1C2CCCC1CC(NC(=O)C1CCCCC1)C2 (stereo not drawn)	1	-12	-4	21	43*	-19
O=C(NCc1ccccc1)c1ccc(CN2CCC(Cc3ccccc3)CC2)cc1	27*	17	4	8	25	-17
COc1ccc(C(C)(C)C)cc1NS(=O)(=O)c1cccc2cccnc12	1	-11	0	11	-7	32*
Cc1cc(-c2nnc(CCC(=O)NCc3ccc(OC(F)(F)F)cc3)o2)no1	0	-16	-4	0	-15	8
Cc1cc(/C=C2/SC(=S)N(c3cccc(Cl)c3)C2=O)c(C)n1-c1cccnc1	9	23	5	3	27*	-17
Cc1ccc(C)c(NC(=O)Cn2nc(C(F)(F)F)cc2C2CC2)c1	0	-41	1	2	-20	26*
COc1ccc(C(=O)NC(=S)Nc2ccc(CN3CCOCC3)cc2)cc1Cl	13	0	1	2	11	-12
CCc1ccc(Nc2n[n+](-c3ccccc3)c(-c3ccc(OCc4ccccc4)cc3)s2)cc1	0	-10	-6	30	5	0
COc1ccc(S(=O)(=O)N2CCC(N3CCN(c4ccccc4OC)CC3)CC2)cc1	-1	-1	-7	11	3	-7
COc1ccc(OC)c(C=C2CCc3ccccc3C2=O)c1	0	-1	-11	3	0	4
NCCCCCc1nnc(SCc2ccc(Cl)cc2Cl)o1	1	16	-5	13	33*	-14
CC(=O)Nc1cccc(-c2ccnc3c2CC(C)(C(=O)NCc2ccc(F)c(F)c2)O3)c1 (stereo not drawn)	3	0	1	6	-4	6
CSc1ncccc1C(=O)Nc1nc2ccc(Oc3ccccc3)cc2s1	1	-7	-6	14	7	-6
CC(=O)Nc1c(NC(C)C)c2ccccc2oc1=O	3	-18	1	14	-10	14
CCCc1cc(Nc2ccccc2OCC)n2ncnc2n1	0	28*	-6	-7	1	8
Cc1ccc(Cn2c(CN(C)Cc3ccccc3)nc3c2c(=O)n(C)c(=O)n3C)cc1	5	-4	16*	17	7	1
COc1ccc(Cn2c(=O)[nH]c3cc(OC)c(OC)cc3c2=O)cc1	6	-4	-1	4	9	-4
COC(=O)c1ccc(CSc2nnnn2C)o1	0	-10	-4	20	43*	-18
O=C(Nc1ccc(N2CCOCC2)c(Cl)c1)c1ccc(Br)o1	4	12	3	-4	41*	-15
COc1ccc(NC(=O)N[C@@H](Cc2ccccc2)C(=O)NN)cc1	1	-8	-3	25	-15	9
Cc1c(C(=O)NCC(c2ccco2)N2CCCC2)sc2ccccc12 (stereo not drawn)	1	-10	-6	23	-11	4
COC(=O)c1cc(CSc2nc3ccccc3c(=O)n2C)oc1C	14	15	-5	-5	67*	-31
c1ccc(-c2csc3ncnc(NCC4COc5ccccc5O4)c23)cc1 (stereo not drawn)	4	23	-8	17	33	-16
CCCCCCCCCCOC(=O)Cn1c(COc2ccccc2OC)[n+](C)c2ccccc21	17*	29*	21*	0	69*	-29
Cc1ccc(C(C)C)c(OCCn2ccnc2C)c1	1	6	-10	-12	99*	-30
COc1ccc(CN2C[C@@H](CO)O[C@@H](n3cnc4c(NC5CCC5)ncnc43)C2)cc1	0	10	-4	-15	13	-10
CN(C)CCNc1ccc2ncn3c4ccc(O)cc4c(=O)c1c23	1	-11	-7	10	-6	0
O=C(NCc1ccc(F)cc1)Nc1ccc(Cl)cc1	12	-1	0	-5	2	4
